This note sets out measurements from PubChem BioAssay (NCATS).

Records with an inconclusive call do not appear. A number with no mark means an inactive call. Activity calls are given as the source filed them. Calls follow the shape of the dose curve; as a rule, active = well fitted curve in the direction sought with a large enough effect; inconclusive = small, poorly fitted or top-dose-only effect, or another doubt; inactive = no such curve, though single readings can be large; an effect the other way counts as inactive or inconclusive.

In assay [1] the target is Rap guanine nucleotide exchange factor 3 (Homo sapiens) (UniProt O95398). The experiment in a line: Confirmatory qHTS for antagonist of cAMP-regulated guanine nucleotide exchange factor 3 (EPAC1) (AID 1645880). Also: nearly all actives have a fitted effect of over 55% in size. Also: potency is read from the fitted curve at half-maximal effect. The essentials:
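Nucleotide exchange uses 100 nM EPAC1, 250 nM RAP1B-BODIPY-GDP and 50 uM GDP, with compounds in a concentration-titration series. After 5 min at room temperature, fluorescence (480 nm ex/540 nm em) is read every 5 min for 30 min. Data are normalized to control ATA and DMSO.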

The target is the same in assay [2]. The experiment in a line: Confirmatory qHTS for agonist of cAMP-regulated guanine nucleotide exchange factor 3 (EPAC1) (AID 1645881).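 Also: EPAC1 catalysed release of BODIPY-GDP from Rap1B seen as fluorescence loss; 100% = effect of cAMP agonist control; nearly all actives have a fitted effect of over 75% in size.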
Assay [3] deals with Rap guanine nucleotide exchange factor 4 (Homo sapiens) (UniProt Q8WZA2). The experiment in a line: Confirmatory qHTS for agonist of cAMP-regulated guanine nucleotide exchange factor 4 (EPAC2) (AID 1645884).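 Also: nucleotide exchange releases bodipy-GDP from Rap1 and this lowers its fluorescence; % is scaled to controls: 0 for no effect and ±100 for the full control effect; nearly all actives have a fitted effect of over 65% in size.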
Chain of Rap guanine nucleotide exchange factor 4 (Homo sapiens) (Q8WZA2 whole entry, looked up): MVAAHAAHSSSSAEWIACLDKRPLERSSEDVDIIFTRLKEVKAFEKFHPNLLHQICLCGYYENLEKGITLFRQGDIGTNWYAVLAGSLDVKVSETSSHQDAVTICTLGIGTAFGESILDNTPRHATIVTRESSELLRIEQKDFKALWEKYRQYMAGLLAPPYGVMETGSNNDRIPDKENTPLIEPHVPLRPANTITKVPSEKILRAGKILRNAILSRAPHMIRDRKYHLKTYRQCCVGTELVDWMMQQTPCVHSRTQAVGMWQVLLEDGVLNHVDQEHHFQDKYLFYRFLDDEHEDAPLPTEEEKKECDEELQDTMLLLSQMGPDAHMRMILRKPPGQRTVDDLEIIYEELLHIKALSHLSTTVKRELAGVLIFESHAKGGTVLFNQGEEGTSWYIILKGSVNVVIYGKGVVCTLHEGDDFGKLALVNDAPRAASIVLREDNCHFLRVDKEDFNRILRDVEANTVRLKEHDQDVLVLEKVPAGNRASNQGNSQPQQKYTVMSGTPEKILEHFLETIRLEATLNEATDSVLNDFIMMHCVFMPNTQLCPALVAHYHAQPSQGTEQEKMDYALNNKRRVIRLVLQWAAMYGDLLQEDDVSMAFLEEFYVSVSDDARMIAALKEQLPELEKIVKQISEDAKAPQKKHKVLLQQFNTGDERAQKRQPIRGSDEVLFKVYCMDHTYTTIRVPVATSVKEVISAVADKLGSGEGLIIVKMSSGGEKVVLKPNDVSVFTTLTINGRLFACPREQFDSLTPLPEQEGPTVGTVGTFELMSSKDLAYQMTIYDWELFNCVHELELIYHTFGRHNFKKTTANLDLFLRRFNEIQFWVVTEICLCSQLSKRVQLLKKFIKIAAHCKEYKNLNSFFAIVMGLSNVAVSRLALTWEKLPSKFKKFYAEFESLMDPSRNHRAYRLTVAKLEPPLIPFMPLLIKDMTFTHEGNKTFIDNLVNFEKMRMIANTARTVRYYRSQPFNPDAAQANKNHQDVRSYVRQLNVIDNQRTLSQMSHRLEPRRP
The target is the same in assay [4]. The assay can be described thus: Confirmatory qHTS for antagonist of cAMP-regulated guanine nucleotide exchange factor 4 (EPAC2) (AID 1645885). Also: nearly all actives have a fitted effect of over 25% in size. Also: potency is read from the fitted curve at half-maximal effect. As to activity change, negative = inhibition: % is scaled to controls: 0 for no effect and ±100 for the full control effect.
Assay [5] addresses Rap guanine nucleotide exchange factor 3 (Homo sapiens) (UniProt O95398). The experiment in a line: Counterscreen qHTS for antagonist of cAMP-regulated guanine nucleotide exchange factor 3 (EPAC1) (AID 1645888). Also: potency is read from the fitted curve at half-maximal effect.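 As to activity change, negative = inhibition: fluorescence loss as bound BODIPY-GDP is released from Rap1B; % of control where 0% means no effect.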 The essentials: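 Rap1B-BODIPY-GDP 250 nM + GDP 50 uM; cpds 7-pt, final 9.74 nM–152 uM (activator mode) or from 7.32 nM upwards (inhibitor mode); RT; FI 480/540 nm at 5 and 30 min, then ± cAMP, reread.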

Chain of Rap guanine nucleotide exchange factor 3 (Homo sapiens) (O95398 whole entry, looked up): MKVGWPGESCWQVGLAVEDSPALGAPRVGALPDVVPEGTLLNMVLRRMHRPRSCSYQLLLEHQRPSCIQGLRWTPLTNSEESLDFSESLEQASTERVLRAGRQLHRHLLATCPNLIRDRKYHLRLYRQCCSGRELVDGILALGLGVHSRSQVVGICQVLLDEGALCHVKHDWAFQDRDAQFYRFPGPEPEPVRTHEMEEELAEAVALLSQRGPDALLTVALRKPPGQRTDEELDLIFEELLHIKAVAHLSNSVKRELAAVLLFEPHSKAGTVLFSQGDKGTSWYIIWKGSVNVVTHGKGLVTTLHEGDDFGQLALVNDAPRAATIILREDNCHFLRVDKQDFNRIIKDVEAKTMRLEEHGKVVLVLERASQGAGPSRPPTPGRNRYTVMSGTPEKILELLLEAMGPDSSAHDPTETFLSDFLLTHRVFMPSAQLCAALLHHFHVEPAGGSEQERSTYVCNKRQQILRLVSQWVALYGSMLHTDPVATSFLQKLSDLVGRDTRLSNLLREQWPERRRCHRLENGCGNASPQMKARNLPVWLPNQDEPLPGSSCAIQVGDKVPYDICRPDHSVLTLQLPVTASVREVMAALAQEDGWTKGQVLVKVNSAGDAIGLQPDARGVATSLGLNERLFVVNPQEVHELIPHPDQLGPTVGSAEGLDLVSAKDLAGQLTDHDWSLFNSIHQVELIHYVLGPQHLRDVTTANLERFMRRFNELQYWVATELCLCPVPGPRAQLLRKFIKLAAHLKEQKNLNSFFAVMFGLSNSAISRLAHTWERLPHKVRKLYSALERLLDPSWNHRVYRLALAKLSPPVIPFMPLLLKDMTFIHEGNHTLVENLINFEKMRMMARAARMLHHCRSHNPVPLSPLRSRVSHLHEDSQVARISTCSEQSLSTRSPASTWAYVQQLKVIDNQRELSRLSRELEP

As for `Oc1ccc(N=Cc2c(O)ccc3ccccc23)cc1`, the Potency entry in assay [1], in assay [2] and in assay [4] was “inactive” each time. Besides, the activation in assay [3] is 11.7% [at 17.1 µM, percent relative to cAMP agonist control]. Further, in assay [5], the activity change, negative = inhibition was -17% [at 30.8 µM].
Turning to `CC(C)(C)c1ccc(N=C2SCC(=O)N2Cc2cccs2)cc1`, the Potency result in assay [1], in assay [2], in assay [3], in assay [4] and in assay [5] was “inactive” in each case.
Take `CSCCC(NC(=O)c1ccc(Cl)cc1)C(=O)OCC(=O)N1CCCC1=O` (stereo not given): the Potency entry in assay [1], in assay [2] and in assay [4] was “inactive” in each case. The activation in assay [3] was 10.4% [at 17.1 µM, percent relative to cAMP agonist control]. In addition, the activity change, negative = inhibition in assay [5] was 5.02% [at 30.8 µM].
For the molecule `NNc1nc2c(Cl)c(Cl)ccc2s1`, the Potency entry in assay [1], in assay [2] and in assay [4] was “inactive” in each case. Besides, the activation in assay [3] is 7.89% [at 17.1 µM, percent relative to cAMP agonist control]. In assay [5], the activity change, negative = inhibition was 3.53% [at 30.8 µM].
As for `S=C(Nc1ccccc1)Nc1ccccn1`, the Potency result in assay [1], in assay [2] and in assay [4] was “inactive” in each case. Also, in assay [3], the activation was 9.11% [at 17.1 µM, percent relative to cAMP agonist control]. Besides, in assay [5], the activity change, negative = inhibition is 9.21% [at 30.8 µM].
Consider `COc1ccc(NS(=O)(=O)c2ccc3[nH]c4c(c3c2)CCCCCC4)cc1`, for which the Potency entry in assay [1], in assay [2], in assay [3] and in assay [5] was “inactive” in each case. For the same molecule, in assay [4], the outcome is “inactive [at 12.7 µM]”.
For `COc1ccc(S(=O)(=O)N2CCOC23CCN(S(=O)(=O)c2ccc(F)cc2C)CC3)cc1`, the Potency entry in assay [1], in assay [2], in assay [3], in assay [4] and in assay [5] was “inactive” each time.
Take `CCCC(=O)O[C@@H]1C[C@@H](C)N(C(=O)c2ccccc2)c2ccc(C)cc21`: the Potency result in assay [1], in assay [2], in assay [3], in assay [4] and in assay [5] was “inactive” each time.
On to `CNc1ccc(Br)cc(C(=O)/C=C/c2ccc(Cl)cc2Cl)c1=O`, for which the Potency in assay [1] is 12 µM (active). Also, the Potency result in assay [2], in assay [3], in assay [4] and in assay [5] was “inactive” throughout.
`Cc1ccccc1C(=O)/C(C#N)=N/Nc1c(C)n(C)n(-c2ccccc2)c1=O`: the values for the Potency in assay [1], in assay [4] and in assay [5] were 42.6 µM (active), 67.5 µM (active) and 79.4 µM (active), respectively. Further, the Potency entry in assay [2] and in assay [3] was “inactive” each time.
On to `CC(=O)N1CCc2nc3sc(C(=O)Nc4ccc(Cl)cc4F)c(N)c3c(C(F)(F)F)c2C1`, for which the Potency result in assay [1], in assay [2], in assay [3] and in assay [5] was “inactive” each time. In addition, the outcome in assay [4] is “inactive [at 12.7 µM]”.
In the case of `COc1ccc2c(c1)c1nnc(SCC(=O)NC3CC3)nc1n2C`, the Potency entry in assay [1], in assay [2], in assay [3] and in assay [5] was “inactive” throughout. Moreover, the Potency in assay [4] was 84.9 µM (active).
Take `Cc1cc(O)c(C(=O)/C=C/c2cccc([N+](=O)[O-])c2)c(=O)o1`: in assay [1], the Potency was 33.8 µM (active). In addition, the Potency result in assay [2], in assay [3], in assay [4] and in assay [5] was “inactive” throughout.
Turning to `Cc1ccccc1OCCn1cnc2c(N)ncnc21`, the Potency entry in assay [1], in assay [2], in assay [3], in assay [4] and in assay [5] was “inactive” in each case.
Consider `O=C1Nc2ccccc2SC1c1ccccc1` (stereo not given), for which the Potency entry in assay [1], in assay [2] and in assay [4] was “inactive” throughout. Moreover, the activation in assay [3] is 3.23% [at 17.1 µM, percent relative to cAMP agonist control]. The activity change, negative = inhibition in assay [5] was -15.7% [at 30.8 µM].
Regarding `OC[C@H]1O[C@H](OCCc2ccc(O)cc2)[C@H](O)[C@@H](O)[C@@H]1O`, the Potency result in assay [1], in assay [2], in assay [3], in assay [4] and in assay [5] was “inactive” each time.
As to `Cc1ccc(C2C(C#N)=C3N=C(N)c4ccccc4N3C3=C2C(=O)CCC3)cc1` (stereo not given), the Potency entry in assay [1], in assay [2] and in assay [4] was “inactive” throughout. The activation in assay [3] is 5.16% [at 17.1 µM, percent relative to cAMP agonist control]. Moreover, the activity change, negative = inhibition in assay [5] is -7.3% [at 30.8 µM].
Regarding `COc1cccc(CNC(=O)CCCn2nc(C)c3c(C)n(-c4ccc(C)cc4)nc3c2=O)c1OC`, the Potency entry in assay [1], in assay [2], in assay [3], in assay [4] and in assay [5] was “inactive” each time.
`O=S1(=O)CCO[C@H]2Cc3ccccc3[C@H]2N1Cc1ccc(Cl)cc1`: the Potency entry in assay [1], in assay [2] and in assay [4] was “inactive” throughout. Also, the activation in assay [3] is -2.47% [at 17.1 µM, percent relative to cAMP agonist control]. Also, the activity change, negative = inhibition in assay [5] is -21.2% [at 30.8 µM].
As for `O=C(Nc1ccccn1)c1cccc(S(=O)(=O)N2CCc3ccccc3C2)c1`, the Potency result in assay [1], in assay [2], in assay [3], in assay [4] and in assay [5] was “inactive” throughout.
`COC(=O)c1c(SC)nc2ccccc2c1OCc1ccccc1C`: the Potency result in assay [1], in assay [2], in assay [3], in assay [4] and in assay [5] was “inactive” each time.
Take `COc1ccc(OCC(=O)NCCC2=CCCCC2)c([N+](=O)[O-])c1`: the Potency result in assay [1], in assay [2] and in assay [4] was “inactive” each time. Besides, in assay [3], the activation was 7.73% [at 17.1 µM, percent relative to cAMP agonist control]. Further, the activity change, negative = inhibition in assay [5] was -6.06% [at 30.8 µM].
Consider `O=C(NCc1ccccc1)c1ccc2nc(-c3ccco3)c(-c3ccco3)nc2c1`, for which the Potency in assay [1] is 16.9 µM (active). Moreover, the Potency result in assay [2], in assay [3], in assay [4] and in assay [5] was “inactive” each time.
Turning to `C/C(C/C(C)=C1/SC(=S)NC1=O)=C1\SC(=S)NC1=O`, the Potency in assay [1] was 1.69 µM (active); in assay [4] it was 21.3 µM (active). In addition, the Potency entry in assay [2], in assay [3] and in assay [5] was “inactive” in each case.
In the case of `COC1=NC(=C(c2ccccc2)c2ccccc2)OC1=O`, the Potency in assay [1] was 19 µM (active); in assay [4], 47.8 µM (active). Moreover, the Potency entry in assay [2], in assay [3] and in assay [5] was “inactive” throughout.
